Screening results (PubChem)
SARS PLP yeast = SARS-CoV PLP inhibition in yeast; S. cerevisiae expressing SARS-CoV PLpro, growth rescue; Potency, µM (doses to about 32.9 µM), inactives show top-dose activity, positive = growth rescue, usual class: activators; 0.19% of 330,000 active; AID 485353; note: 0% is about no effect; nearly all actives have a fitted effect of over 55% in size
RE007 growth inh = less growth of the S. pombe RE007 Vpr strain; S. pombe RE007 Vpr strain, BacTiter-Glo ATP luminescence, 24 h; Potency, µM (highest dose often 92.2 µM), inactives show top-dose activity change, negative = less growth, most hits filed as inhibitors; 0.21% of 360,000 active; AID 651644; active = well fitted falling curve with a large enough effect; inconclusive = small, poorly fitted or top-dose-only effect; inactive = no such curve, though single readings can be large or run the other way; note: % is set by controls: 0 for no effect and ±100 for the full control effect; nearly all actives have a fitted effect of over 50% in size
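Fission yeast RE007 carrying one integrated HIV-1 vpr copy, seeded at OD 0.01 in PMG+AL medium with 23 nL pinned compound. Grown 24 h at 30 degrees; viability read by BacTiter-Glo luminescence after 5 min.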
Pf growth 48h = inhibits P. falciparum growth in the first generation, 48 h. P. falciparum luciferase growth in erythrocytes, 48 h. Potency, µM (top dose mostly 28.7 µM), for the others: at the highest dose activity change, negative = inhibition, most hits filed as inhibitors. 5.9% of 310,000 active. AID 504832; active = well fitted inhibition curve with a large enough effect; inconclusive = small, poorly fitted or top-dose-only effect, or another doubt; inactive = no such curve, though single readings can be large or run the other way; note: % is set by controls: 0 for no effect and ±100 for the full control effect
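Luciferase-expressing parasites in RBCs, 2% Hct / 0.1% parasitemia final; RPMI 1640 + 0.5% Albumax; 37 C, 5% CO2, one generation; luminescence read-out, lower signal = inhibition.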
Pf growth 96h = P. falciparum growth inhibition at 96 hours; P. falciparum luciferase reporter growth, 96 h; Potency, µM (top dose mostly 28.7 µM), for the others: at the highest dose activity change, negative = inhibition, usual class: inhibitors; 6.9% of 320,000 active; active = well fitted inhibition curve with a large enough effect; inconclusive = small, poorly fitted or top-dose-only effect, or another doubt; inactive = no such curve, though single readings can be large or run the other way; note: % is set by controls: 0 for no effect and ±100 for the full control effect
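Two-generation exposure (96 h) targets delayed-death phenotype. Reporter parasites carrying integrated firefly luciferase, in red cells at 2% hematocrit and 0.05% parasitemia final, kept at 37 C, 5% CO2; luminescence loss indicates inhibition.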
NS1 function inh = blocks influenza NS1 protein function | Potency, µM (highest dose often 46.1 µM), inactives show at the top dose activity, positive = more growth | 0.4% of 270,000 active | AID 2326; note: actives are rising curves; nearly all actives have a fitted effect of over 50% in size
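S. cerevisiae expressing influenza A NS1, grown in glucose, washed, then diluted 1:100 into pH 6.0 -URA galactose medium with 23 nl compound. Growth recovery read as OD600; NS1-free strain serves as control.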
* marks the source's active call; other numbers are inactive results; ? = inconclusive; . = no result given; [ ] = another dose, or the depositor's remark. Most compounds without a hit are left out; they make up all but 9.5% or so of the library. Unless noted, calls come from the whole dose curve. Potency is the fitted concentration of half-maximal effect.

SMILES	SARS PLP yeast	RE007 growth inh	Pf growth 48h	Pf growth 96h	NS1 function inh
CCOC(=O)C(=CNc1ccc(N2CCCCC2)c(S(=O)(=O)Nc2ccccc2OC)c1)C(=O)OCC	.	-5.0%	.	.	.
COC(=O)c1[nH]c2cc(C)ccc2c1NC(=O)CN1CCOCC1	-1.2%	6.9%	10.7%	-6.0%	4.2%
COc1ccccc1NC(=O)CN1CCN(C(=O)c2ccco2)CC1	-0.5%	-1.5%	2.08µM*	-25.2%	4.0%
O=C(Nc1cc(S(=O)(=O)N2CCCCC2)ccc1N1CCOCC1)c1ccc(C(F)(F)F)cc1	3.6%	-1.0%	9.28µM*	13.1µM*	.
N=c1c(S(=O)(=O)c2ccc(Br)cc2)cc2c(=O)n3ccccc3nc2n1C1CCCCC1	1.0%	-1.6%	8.28µM*	3.7µM*	4.9%
Cc1ccc(C2(c3noc(CN4CCC(c5ccncc5)CC4)n3)CCCC2)cc1	-1.0%	-9.9%	?	11.7µM*	-4.9%
CCOc1ccc(N(C)S(=O)(=O)c2ccc(C)c(C(=O)NCCc3ccc(OC)cc3)c2)cc1	0.0%	-7.2%	?	?	.
COC(=O)c1sccc1NC(=O)Nc1cc(C)cc(C)c1	-6.7%	-5.3%	55.1%	4.65µM*	1.9%
N#CC1=C(N)Oc2cc(N)ccc2C1c1ccc(F)cc1F (stereo not given)	-4.6%	-7.7%	0.7%	5.86µM*	?
CCCn1cc(SCC(=O)NCc2ccco2)c2ccccc21	-5.0%	-13.5%	2.08µM*	6.57µM*	-71.8%
COC(=O)c1cc(C(=O)OC)cc(-n2c(C)cc(C(=O)CC#N)c2C)c1	.	10.3%	10.4µM*	.	?
CC[C@@H](C)C(NC(=O)OC(C)(C)C)c1cn([C@@H](Cc2ccc(O)cc2)C(=O)N2CCN(C(=O)OC(C)(C)C)CC2)nn1 (stereo not given in full)	-0.1%	6.7%	11.0%	8.28µM*	-6.2%
COC(=O)C[C@@H]1C[C@H]2c3cc(NS(C)(=O)=O)ccc3O[C@H]2[C@H](CO)O1	.	14.5%	.	.	.
Cc1nn(C)c(Cl)c1C(=O)NCC(=O)Nc1ccc(C(C)C)cc1	2.9%	-9.7%	?	-0.6%	-0.2%
COc1ccc(/C=C/C(=O)OCC(=O)c2cc(C)ccc2C)cc1	.	-14.0%	.	.	.
C[C@@H](N=C(N)N)C(=O)O	.	.	.	.	-2.8%
COCCCNc1nccn2ccnc12	.	2.0%	.	.	.
O=[N+]([O-])c1cccc(/C=C/c2nc[nH]c2[N+](=O)[O-])c1	-0.5%	-13.9%	?	1.47µM*	1.4%
CCCCn1cnc2c(c(CC#N)nn2-c2ccccc2)c1=N	.	19.7%	.	.	0.0%
O=C(Nc1ccccc1C(F)(F)F)c1cc(-c2ccccc2O)on1	0.3%	-13.8%	1.04µM*	0.465µM*	-0.3%
COCCNC(=O)C1(C)CCN(C(=O)c2ccc(OC)c(F)c2)C1 (stereo not given)	.	8.0%	.	.	.
COCCCn1cc(CN(C)C2CN(Cc3cn(CCCOC)nn3)S(=O)(=O)C2)nn1 (stereo not given)	.	2.6%	.	.	.
O=C(c1ccc(N2CCN(C(=O)c3ccccc3Br)CC2)cc1)c1cccc(F)c1	0.7%	-2.5%	?	9.28µM*	-4.6%
O=C(CN(C(=O)Cn1nnc(-c2ccccc2F)n1)c1cnc2ccccc2c1)NCC1CCCO1 (stereo not given)	2.8%	-13.0%	9.28µM*	?	.
CCOc1ccc(Cc2nc(-c3nonc3N)no2)cc1OCC	-1.6%	-12.8%	-9.5%	1.47µM*	0.4%
O=C(NCCN1CCOCC1)Nc1ccc(Cl)cc1	-0.8%	4.0%	30.9%	4.65µM*	5.0%
Cc1cccn2c(=O)c3cc(C(=O)NCc4cccnc4)c(=N)n(CC4CCCO4)c3nc12 (stereo not given)	4.0%	0.0%	?	1.2%	10.3%
CC[C@H](C)[C@H](NC(=O)c1ccccc1)C(=O)NC(CC(=O)O)c1ccc(F)cc1 (stereo not given in full)	-1.6%	0.8%	8.3%	11.8%	2.4%
COC(=O)CCCC1=CC2=CC(=O)C(C)(OC(=O)c3cccs3)C(=O)C2=CN1CCc1c[nH]c2ccccc12 (stereo not given)	0.2%	-3.9%	8.28µM*	10.4µM*	13.8%
CN(C)CCCNc1nc(N)c([N+](=O)[O-])c(NC2CCCCC2)n1	0.3%	1.4%	-19.7%	-28.5%	0.5%
